This passage reports z-score results from PubChem BioAssay.
Also: test concentration not given here.

The first assay is described as follows: compound effects on lung adenocarcinoma cell viability – A549, calcein-AM fluorescence, 48 h, basal, profiling panel (AID 1162). The conditions noted are these: higher = more signal.
For the compound `Cc1ccc(C(C)CC(O)C2C=CC3C(=O)N(c4ccccc4)C(=O)C3N2Nc2ccc(C(C)C)cc2)o1` (stereo not drawn), the z-score is -1.12.
Same read-out and setting: under `COCCOC(=O)N1C(=O)[C@@]2(c3cc(C#Cc4ccc(OC)cc4)ccc31)[C@H](C(=O)NC[C@H](O)c1ccccc1)[C@H]1C(=O)O[C@H](c3ccccc3)[C@H](c3ccccc3)N1[C@@H]2c1ccc(O)cc1` stands -0.24; under `COCCOC(=O)N1C(=O)[C@@]2(c3cc(C#CC4(O)CCCCCC4)ccc31)[C@H](C(N)=O)[C@H]1C(=O)O[C@H](c3ccccc3)[C@H](c3ccccc3)N1[C@@H]2c1ccc(O)cc1`, 1.47.
For `CC1CC/C=C\[C@H]2OC34C=CCN(C(C)C)C(=O)[C@H]3N(CCCCCO)C(=O)[C@@H]4C2C(=O)O1` (stereo partly drawn), the z-score was 1.85.
Regarding `CCOC(=O)C1=CC[C@@H](c2ccccc2)N(S(=O)(=O)c2ccc(C)cc2)C1`, the z-score is -0.747.
Take `CCN(CC)c1ccc(N2CC=CC34O[C@@H]5/C=C\CCC(C)OC(=O)C5[C@H]3C(=O)N(CCO)[C@@H]4C2=O)cc1` (stereo partly drawn): the z-score is 0.17.
Still for that read-out and setting: under `C=CCOC(=O)[C@H]1[C@@H]2C(=O)O[C@@H](c3ccccc3)[C@@H](c3ccccc3)N2[C@@H](c2ccc(OCCOC(=O)[C@H]3C[C@H]4C(=O)N[C@@H](CCCC[N+](C)(C)C)C(=O)N4[C@H]3c3cccc(OCCO)c3)cc2)[C@]12C(=O)Nc1ccc(I)cc12` stands -0.319; under `O=C1C[C@@](C(=O)NCC(F)(F)F)(c2ccc([N+](=O)[O-])cc2)[C@@H](c2ccc(CO)cc2)N1C1CCCCC1`, -0.113.

The next assay is described as follows: compound effects on differentiated 3T3-L1 adipocyte viability – cell-based, 3T3-L1 adipocytes, calcein-AM fluorescence, 48 h, basal, profiling panel (AID 1163). Conditions: 3T3-L1 adipocytes viability, higher = more signal.
`COC(=O)C1(Cc2ccccc2)C=C2C(=C(C(C)C)C(=O)C2C)CN1` (stereo not drawn): the z-score is 0.575.
Turning to `Cc1c(NC(=O)/C(C#N)=C/C=C/c2ccccc2[N+](=O)[O-])c(=O)n(-c2ccccc2)n1C`, the z-score is -0.355.
Same read-out and setting: for `[N-]=[N+]=NCc1ccccc1C[C@@]1(C(=O)NCCN2CCOCC2)N=C(c2ccc(OCCCO)cc2)O[C@@H]1c1ccccc1N=[N+]=[N-]` the value was 1.61.
With `C[n+]1ccc(CCCO)cc1`, the z-score was 0.927.
Same read-out and setting: under `CN1C(=O)C2C=CC(C(O)c3c(F)cccc3Cl)N(Nc3ccccc3)C2C1=O` (stereo not drawn) stands -0.924.
Same read-out and setting: under `C=C[C@@H](C)[C@H](OC(=O)Nc1ccc(SC)cc1)c1ccc(OCCO)cc1` stands 0.54; under `CC(C)C(O)C1C=CC2C(=O)N(C)C(=O)C2N1N(c1ccccc1)c1ccccc1` (stereo not drawn), -1.24.
Take `O=C1c2ccccc2[C@](Cc2ccccc2I)(C(=O)NCc2ccccc2)[C@H](c2ccc(CO)cc2)N1C1CCCCC1`: the z-score was 1.03.
Still for that read-out and setting: under `CC(=O)n1cc(C(O)C2C=CC3C(=O)N(Cc4ccccc4)C(=O)C3N2n2cnnc2)c2ccccc21` (stereo not drawn) stands -0.0245; under `COc1cc2c(cc1OC)CN(C(=O)[C@H]1[C@@H]3C(=O)O[C@@H](c4ccccc4)[C@@H](c4ccccc4)N3[C@@H](c3ccc(OCCO)cc3)[C@]13C(=O)Nc1ccc(C#CC4(O)CCCCCC4)cc13)CC2`, 0.0483.
On to `O=c1cccc(-c2ccc(C(F)(F)F)cc2)o1`, for which the z-score is -0.843.
Same read-out and setting: for `COc1ccc(C(O)C2C=CC3C(=O)N(Cc4ccccc4)C(=O)C3N2n2cnnc2)c2ccccc12` (stereo not drawn) the value was 0.936.
Still for that read-out and setting: under `CC(C)(C)OC(=O)CC[C@]1(C(=O)NCCN2CCOCC2)N=C(c2ccc(OCCCO)cc2)O[C@H]1c1ccccc1N=[N+]=[N-]` stands 0.303; under `C=CC[C@H](OC(=O)Nc1ccc(OC)cc1)c1ccc(O)c2ccccc12`, -1.07; under `COC(=O)[C@@]1(Cc2ccc(OC)cc2)[C@H]2c3cc(C(=O)N4CCCC4)n(CCc4cc5ccccc5[nH]4)c3C[C@H]2CN1C(=O)c1ccccc1`, -0.0596.
The same measure, in the same setting: under `COc1ccc(CCNC(=O)[C@@]2(Sc3ccc(C)cc3)CC(=O)N(Cc3cc(C(F)(F)F)cc(C(F)(F)F)c3)[C@@H]2c2ccc(CO)cc2I)cc1` stands -0.208; under `COc1ccc(C(O)C2C=CC3C(=O)N(C)C(=O)C3N2N2CCCCC2)cc1` (stereo not drawn), 0.0526.
Consider `COc1ccc([Si](C)(C)[C@@H]2[C@@H](CC(=O)N3CCC[C@H]3CO)O[C@]3(C(=O)N(Cc4ccc(N5C(=O)c6cccc7cccc5c67)cc4)c4ccccc43)[C@H]2C)cc1`, for which the z-score is 1.43.
The same measure, in the same setting: under `O=C1c2ccccc2[C@@]2(Cc3ccccc3N(C3CC3)C2=O)[C@H](c2ccc(CO)cc2)N1C1CCCCC1` stands -0.621.
Same read-out and setting: for `CCOC(=O)C1=CC[C@@H](c2cc(Cl)ccc2Cl)N(S(=O)(=O)c2ccc(C)cc2)[C@H]1c1ccc(OC)cc1` the value was -0.603.
The same measure, in the same setting: under `CC=CC(O)C1C=CC2C(=O)N(C)C(=O)C2N1N1CCCCC1` (stereo not drawn) stands -2.06; under `C=C(C(=O)CC[C@H](OC(C)=O)c1cccc(OCCO)c1)C(C)C`, 0.8.
On to `CC(C)C(=C=CC[C@H](O)c1ccc(OCCO)cc1)C[C@H](O)c1cc(Cl)cc(Cl)c1O`, for which the z-score is 0.831.
As to `COc1ccc(C#Cc2ccc3c(c2)[C@]2(C(=O)N3)[C@H](C(=O)N3CCc4cc(OC)c(OC)cc4C3)[C@H]3C(=O)O[C@H](c4ccccc4)[C@H](c4ccccc4)N3[C@@H]2c2ccc(O)cc2)cc1`, the z-score is -0.163.
Same read-out and setting: under `CN1C(=O)[C@@]2(CCS(=O)(=O)c3ccccc3)N=C(c3ccc(OCCCO)cc3)O[C@H]2c2ccccc21` stands 1.1; under `CC[C@H]1C2=C3C(CC[C@H]4C(OCc5ccc(F)cc5C(F)(F)F)OC[C@](C)([C@@H]34)N(C(=O)OC(C)(C)C)C2)C2COC(=O)OCC21` (stereo partly drawn), -0.412; under `Cc1ccc(S[C@]2(C(=O)NCc3ccccc3)CC(=O)N(C(C)C)[C@@H]2c2ccc(CO)cc2I)cc1`, 0.152.
`Cc1ccc(C(C)CC(O)C2C=CC3C(=O)N(c4ccccc4)C(=O)C3N2Nc2ccc(C(C)C)cc2)o1` (stereo not drawn): the z-score was -0.279.
The same measure, in the same setting: under `COCCOC(=O)N1C(=O)[C@@]2(c3cc(C#Cc4ccc(OC)cc4)ccc31)[C@H](C(=O)NC[C@H](O)c1ccccc1)[C@H]1C(=O)O[C@H](c3ccccc3)[C@H](c3ccccc3)N1[C@@H]2c1ccc(O)cc1` stands 0.711; under `COCCOC(=O)N1C(=O)[C@@]2(c3cc(C#CC4(O)CCCCCC4)ccc31)[C@H](C(N)=O)[C@H]1C(=O)O[C@H](c3ccccc3)[C@H](c3ccccc3)N1[C@@H]2c1ccc(O)cc1`, 0.521.
On the same count and under the same terms, under `CC1CC/C=C\[C@H]2OC34C=CCN(C(C)C)C(=O)[C@H]3N(CCCCCO)C(=O)[C@@H]4C2C(=O)O1` (stereo partly drawn) stands 0.601; under `CCOC(=O)C1=CC[C@@H](c2ccccc2)N(S(=O)(=O)c2ccc(C)cc2)C1`, -0.384; under `CCN(CC)c1ccc(N2CC=CC34O[C@@H]5/C=C\CCC(C)OC(=O)C5[C@H]3C(=O)N(CCO)[C@@H]4C2=O)cc1` (stereo partly drawn), 0.879.
For the compound `C=CCOC(=O)[C@H]1[C@@H]2C(=O)O[C@@H](c3ccccc3)[C@@H](c3ccccc3)N2[C@@H](c2ccc(OCCOC(=O)[C@H]3C[C@H]4C(=O)N[C@@H](CCCC[N+](C)(C)C)C(=O)N4[C@H]3c3cccc(OCCO)c3)cc2)[C@]12C(=O)Nc1ccc(I)cc12`, the z-score was -0.0546.
Regarding `O=C1C[C@@](C(=O)NCC(F)(F)F)(c2ccc([N+](=O)[O-])cc2)[C@@H](c2ccc(CO)cc2)N1C1CCCCC1`, the z-score is -1.03.
